Sampled rows, rich in hits. Any-hit rate of the full collection: about 1.2%.
Platelet DG rel – platelet dense granule release activity; 300,000 compounds, 0.22% hits; inhibition, %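 (compounds screened at 7.5 µM in platelet-rich plasma)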; AID 1663; human platelet-rich plasma, SFLLRN dense granule ATP release, luminescence;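 active = mean replicate score, as percent of positive control, at or above 50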
GRK2 inh – blocks RNA aptamer binding to human GRK2. P25098. bead flow cytometry, FAM-aptamer displacement from GRK2. inhibition of aptamer binding, % at 10 µM. 330,000 compounds, 0.59% hits. AID 488847;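 active = inhibition of aptamer binding above 40%, roughly 3 SD of noise, on plates passing a quality check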;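 note: median bead fluorescence of bound FAM aptamer so fluorescent compounds give negative values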
MIN6 prolif-1 – induces beta-cell replication in MIN6 cells; AID 2380; MIN6 cells proliferation, ATPlite luminescence, 48 h; cells starved in 0.2% serum; 100% = growth in 10% serum; proliferation, % at 10 µM; 330,000 compounds, 0.29% hits;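 active = compounds whose signal lies at least 3.5 SD above the mean of all wells on their plate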;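 note: 0% = DMSO-treated cells in low-serum medium and 100% = 10% serum control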
NTR1 ag – agonists of human neurotensin receptor NTR1. P30989. NTR1-U2OS beta-arrestin-GFP spot imaging, agonist mode. activation, % at 20 µM. 330,000 compounds, 0.17% hits. AID 493036;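 active = activation at or above 40% of the spot to cytoplasm intensity ratio, with at least 20 cells analyzed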;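 note: 0% = DMSO without peptide and 100% = 100 nM NTR1 peptide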
Target sequence (P30989 whole entry, looked up): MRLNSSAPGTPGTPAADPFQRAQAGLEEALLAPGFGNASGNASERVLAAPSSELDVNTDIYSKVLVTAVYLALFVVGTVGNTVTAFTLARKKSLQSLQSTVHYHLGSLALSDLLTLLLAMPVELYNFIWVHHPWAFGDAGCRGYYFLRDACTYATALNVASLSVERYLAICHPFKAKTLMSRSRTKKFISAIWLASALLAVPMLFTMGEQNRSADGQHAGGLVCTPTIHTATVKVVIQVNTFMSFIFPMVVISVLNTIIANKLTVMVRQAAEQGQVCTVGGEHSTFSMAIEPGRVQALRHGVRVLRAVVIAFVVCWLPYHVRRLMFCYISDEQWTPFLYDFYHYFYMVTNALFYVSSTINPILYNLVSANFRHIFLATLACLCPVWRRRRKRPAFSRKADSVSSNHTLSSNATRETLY
MIN6 prolif-2 – confirmation of inducers of beta-cell replication in MIN6 cells; MIN6 beta-cell proliferation, ATPlite luminescence, 48 h; cells kept in 0.2% serum; scaled between 0.2% and 10% serum; AID 463095; shares compounds with MIN6 prolif-1; 920 tested, under 10 active; proliferation increase, % at 50 µM;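 active = proliferation increase above 40% at any of the four tested concentrations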
An asterisk follows results filed as active; ! = not active in a repeat.

Screening COc1ccc(OCC(=O)N2CCCC(CO)(CCOc3ccccc3)C2)cc1 (configuration not stated) returned Platelet DG rel 7.0, GRK2 inh 0.0, MIN6 prolif-1 1.4 and NTR1 ag 3.1.
`CCC1CCCCN1Cc1nc2c(c(=O)n(C)c(=O)n2C)n1Cc1ccccc1` (configuration not stated) gave Platelet DG rel 0.3, GRK2 inh 1.0, MIN6 prolif-1 -0.7 and NTR1 ag 3.0.
`CCCCN1C2=C(C(=O)CC(C)(C)C2)C(c2ccccc2)C2=C1c1ccccc1C2=O` (configuration not stated) gave Platelet DG rel -0.2, GRK2 inh 1.0, MIN6 prolif-1 8.2*, NTR1 ag 5.1 and MIN6 prolif-2 -0.7.
Screening CCOc1ccc(NC(=O)CCS(=O)(=O)c2ccc3c(c2)CCCN3C(C)=O)cc1 returned Platelet DG rel 6.4, GRK2 inh 4.0, MIN6 prolif-1 -3.9 and NTR1 ag 8.8.
`O=c1[nH]c2ccc(Cl)cc2c(=O)n1Cc1ccco1` gave Platelet DG rel 7.4, GRK2 inh 2.0, MIN6 prolif-1 7.2*, NTR1 ag 0.8 and MIN6 prolif-2 -2.4.
`CC1(C)CC[C@]2(C(=O)O)CC[C@]3(C)C(=CC[C@@H]4[C@@]5(C)CC[C@H](O[C@@H]6O[C@H](C(=O)O)[C@@H](O)[C@H](O[C@@H]7OC[C@H](O)[C@H](O)[C@H]7O)[C@H]6O)C(C)(C)[C@@H]5CC[C@]43C)[C@@H]2C1` gave GRK2 inh 8.0, MIN6 prolif-1 -5.7 and NTR1 ag 3.2.
`CCOC(=O)Cn1c(=NC(=O)CSC(C)=O)sc2cc(OC)ccc21` gave Platelet DG rel 14.0, GRK2 inh 1.0, MIN6 prolif-1 -4.1 and NTR1 ag 2.9.
CSc1nc(N)nc(SC2C=CCCC2)c1C#N (configuration not stated) was read as Platelet DG rel 4.9, GRK2 inh 5.0, MIN6 prolif-1 5.9*, NTR1 ag 1.6 and MIN6 prolif-2 8.9.
`CCOc1ncccc1C(=O)Nc1ccc2c(C)cc(=O)oc2c1` gave Platelet DG rel -1.5, GRK2 inh 0.0, MIN6 prolif-1 8.1*, NTR1 ag -0.2 and MIN6 prolif-2 2.6.
Screening Cc1cc(C)n(C(=O)COc2ccc([N+](=O)[O-])cc2)n1 returned Platelet DG rel 0.5, GRK2 inh 7.0, MIN6 prolif-1 5.3*, NTR1 ag -0.2 and MIN6 prolif-2 3.9.
Screening CC(C)CCNc1nc(N)c([N+](=O)[O-])c(NC2CCCCC2)n1 returned Platelet DG rel -4.6, GRK2 inh 0.0, MIN6 prolif-1 8.8*, NTR1 ag 18.0 and MIN6 prolif-2 -1.4.
Cc1[nH]n(-c2nc(-c3ccccc3)cc(=O)[nH]2)c(=O)c1CCO was read as Platelet DG rel 9.8, GRK2 inh 0.0, MIN6 prolif-1 9.6*, NTR1 ag -0.7 and MIN6 prolif-2 -0.2.
For O=C1NC2(CCCCC2)C(=O)N1CC(=O)N1CCc2ccccc21 the results were GRK2 inh 2.0, MIN6 prolif-1 1.4 and NTR1 ag 1.0.
Screening O=C(NC1CC2CCCC(C1)N2C(=O)Nc1ccc(Cl)c(C(F)(F)F)c1)C1CC1 (configuration not stated) returned Platelet DG rel 0.3, GRK2 inh 0.0, MIN6 prolif-1 -1.6 and NTR1 ag -1.9.
`COc1ccc(C(C)=NNC(=O)c2cccc(S(=O)(=O)N3CCCC3)c2)cc1` gave GRK2 inh 0.0, MIN6 prolif-1 -1.4 and NTR1 ag -0.9.
Screening C=CCN1C(=O)/C(=C2/Sc3ccccc3N2CCCS(=O)(=O)O)SC1=S returned Platelet DG rel 2.2, GRK2 inh 3.0, MIN6 prolif-1 6.4*, NTR1 ag -0.2 and MIN6 prolif-2 -0.6.
Cc1cc(N/C=C/C(=O)c2ccccc2)ccc1Br was read as Platelet DG rel 9.8, GRK2 inh 1.0, MIN6 prolif-1 -2.9 and NTR1 ag -0.7.
O=C(CSc1ccc2nnc(CCNC(=O)c3ccccc3)n2n1)NCCc1ccccc1 was read as Platelet DG rel 2.1, GRK2 inh 5.0, MIN6 prolif-1 10.4*, NTR1 ag -2.3 and MIN6 prolif-2 2.3.
O=C(Cc1ccc(-c2ccccc2)cc1)Nc1ccccc1 was read as Platelet DG rel -0.4, GRK2 inh 0.0, MIN6 prolif-1 6.0*, NTR1 ag -0.6 and MIN6 prolif-2 -1.1.
CCCCn1c(N)c(N(CCC(C)C)C(=O)C2CC(=O)N(c3ccccc3OCC)C2)c(=O)[nH]c1=O (configuration not stated) was read as Platelet DG rel 1.0, GRK2 inh 3.0, MIN6 prolif-1 -3.7 and NTR1 ag 0.7.
`COCCCNc1nc(N)c([N+](=O)[O-])c(Nc2ccccc2OC)n1` gave Platelet DG rel -4.8, GRK2 inh 0.0, MIN6 prolif-1 7.2*, NTR1 ag 0.5 and MIN6 prolif-2 3.3.
COc1ccc(CNC(=O)C2CCCN(S(=O)(=O)c3ccc4c(c3)C(C)(C)C(=O)N4C)C2)cc1 (configuration not stated) was read as Platelet DG rel 1.2, GRK2 inh 0.0, MIN6 prolif-1 -1.6 and NTR1 ag -1.3.
`CC1(C)CC(=O)C/C(=N/NC(=O)C2CCN(S(=O)(=O)c3cccs3)CC2)C1` gave Platelet DG rel 2.2, GRK2 inh 1.0, MIN6 prolif-1 9.3*, NTR1 ag -0.6 and MIN6 prolif-2 1.7.
Screening C/C(=N\NC(=O)C1CC1)c1ccccc1O returned Platelet DG rel 0.1, GRK2 inh 0.0, MIN6 prolif-1 11.3*, NTR1 ag 2.1 and MIN6 prolif-2 -2.5.
Screening CN(c1ncnc(N)c1[N+](=O)[O-])C1CCCCC1 returned Platelet DG rel -3.8, GRK2 inh 5.0, MIN6 prolif-1 24.8*, NTR1 ag 2.0 and MIN6 prolif-2 12.2.
For CCS(=O)(=O)c1ccc(Sc2nncn2C)c([N+](=O)[O-])c1 the results were Platelet DG rel -3.1, GRK2 inh 0.0, MIN6 prolif-1 7.7*, NTR1 ag 0.0 and MIN6 prolif-2 -6.1.
`COc1ccc(COC(=O)C2=C(C)NC(=O)NC2c2ccc(OC)c(OC)c2)cc1` (configuration not stated) gave Platelet DG rel -0.2, GRK2 inh 2.0, MIN6 prolif-1 6.2*, NTR1 ag -0.9 and MIN6 prolif-2 2.7.
CCc1sc(C(=O)Nc2ccc3c(c2)OCCO3)cc1Br was read as Platelet DG rel -4.5, GRK2 inh 2.0, MIN6 prolif-1 -4.8 and NTR1 ag 5.7.
`CCCCCc1cc(=O)oc2c(C(CCN3CCCC(C)C3)c3cc(OC)c(OC)c(OC)c3)c(OC)cc(OC)c12` (configuration not stated) gave Platelet DG rel 7.3, GRK2 inh 1.0, MIN6 prolif-1 -8.5 and NTR1 ag 19.9.
Screening N#Cc1cccc(NC(=O)COC(=O)Cn2nc(-c3ccccc3)oc2=O)c1 returned GRK2 inh 1.0, MIN6 prolif-1 1.8 and NTR1 ag 1.6.
CCC(=O)Nc1cccc(-c2ccc(N3CCN(C)CC3)nn2)c1 was read as Platelet DG rel -23.2, GRK2 inh 0.0, MIN6 prolif-1 -2.8 and NTR1 ag 0.0.
For CCOc1cc(/C=N/NC(=O)c2cc(-c3cccnc3)nc3ccccc23)ccc1O the results were Platelet DG rel 9.8, GRK2 inh 0.0, MIN6 prolif-1 4.4 and NTR1 ag -0.9.
COc1cc(C(c2sc3nc(C)nn3c2O)N2CCN(c3ccccc3)CC2)cc(OC)c1OC (configuration not stated) was read as Platelet DG rel -1.5, GRK2 inh 0.0, MIN6 prolif-1 -2.3 and NTR1 ag -1.9.
